The nature of assay [1]: Tanguay_ZF_120hpf_SNOU_legacy: (Legacy) Oregon State University Tanguay Lab 120 Hour Post-fertilization zebrafish Assay for Snout Malformation (AID 2283637). The method in brief:
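Dechorionated tropical 5D wild-type zebrafish embryos exposed statically from 6 to 120 hpf at 28C, one per well, in 0.64% DMSO. Snout malformation scored as present/absent by brightfield at 120 hpf; dead embryos not scored.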

Assay [2] can be described thus: Tanguay_ZF_120hpf_PE_legacy: (Legacy) Oregon State University Tanguay Lab 120 Hour Post-fertilization zebrafish Assay for Pericardial Edema (AID 2283640).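 For AC50: potency for increased incidence of pericardial edema versus DMSO baseline.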 The method in brief: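 Static waterborne exposure, 5D wild-type embryos, 28C, to 120 hpf; final DMSO 0.64% (vol/vol). Binary PE call at 120 hpf by brightfield; fitted upward vs DMSO baseline. 5uM trimethyltin chloride as positive control.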

A short description of assay [3]: Tanguay_ZF_120hpf_BRAI_legacy: (Legacy) Oregon State University Tanguay Lab 120 Hour Post-fertilization zebrafish Assay for Brain Malformation (AID 2283641). In outline:
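Read-out: binary brain morphology call at 120 hpf (brightfield), fitted in gain-of-signal direction vs DMSO. Wild-type Tropical 5D embryos, static exposure, 28C, 0.64% DMSO final; 5uM trimethyltin chloride as positive control.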

The nature of assay [4]: Tanguay_ZF_120hpf_SOMI_legacy: (Legacy) Oregon State University Tanguay Lab 120 Hour Post-fertilization zebrafish Assay for Somite Malformation (AID 2283647). The method in brief: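 Binary brightfield scoring of somite defects at 120 hpf in 5D wild-type larvae; one dechorionated embryo per well, static exposure from 6 hpf, 28C, sealed and dark. Final DMSO 0.64%; trimethyltin chloride 5uM positive control.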

The nature of assay [5]: Tanguay_ZF_120hpf_PFIN_legacy: (Legacy) Oregon State University Tanguay Lab 120 Hour Post-fertilization zebrafish Assay for Pectoral Fin Malformation (AID 2283648).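 Note: each larva judged yes or no for fin defect by brightfield with dead larvae skipped.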 In outline: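 Dechorionated Tropical 5D wild-type zebrafish embryos, one per well, statically exposed from 6 to 120 hpf at 28C with 0.64% DMSO final. Pectoral fin malformation scored present/absent by brightfield at 120 hpf; not scored in dead embryos.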

Assay [6] is described as follows: Tanguay_ZF_120hpf_CFIN_legacy: (Legacy) Oregon State University Tanguay Lab 120 Hour Post-fertilization zebrafish Assay for Caudal Fin Malformation (AID 2283649). In outline: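 Dechorionated 5D wild-type zebrafish, static exposure 6–120 hpf, 28C, sealed and dark, 0.64% v/v DMSO final. Binary fin-malformation call at 120 hpf, brightfield; gain of signal vs DMSO baseline.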

Assay [7] can be described thus: Tanguay_ZF_120hpf_PIG_legacy: (Legacy) Oregon State University Tanguay Lab 120 Hour Post-fertilization zebrafish Assay for Pigmentation Malformation (AID 2283650). In outline: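 Dechorionated Tropical 5D wild-type embryos, one per well from 6 hpf, statically exposed at 28C in the dark until 120 hpf, 0.64% DMSO final. Pigmentation scored present/absent by brightfield microscopy; dead embryos not scored; fitted versus DMSO.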

Assay [8] is described as follows: Tanguay_ZF_120hpf_CIRC_legacy: (Legacy) Oregon State University Tanguay Lab 120 Hour Post-fertilization zebrafish Assay for Circulatory Malformation (AID 2283651). In outline: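 Read-out: presence or absence of circulatory malformation at 120 hpf, scored by brightfield microscopy, fitted in the gain-of-signal direction against DMSO baseline. Wild-type 5D larvae were exposed from 6 hpf after enzymatic chorion removal.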

Assay [9] is described as follows: Tanguay_ZF_120hpf_SWIM_legacy: (Legacy) Oregon State University Tanguay Lab 120 Hour Post-fertilization zebrafish Assay for Swim Bladder Malformation (AID 2283654).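 Note: swim bladder malformation in each larva scored yes or no under brightfield.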 The method in brief: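 Dechorionated wild-type Tropical 5D zebrafish embryos, one per well from 6 hpf, were statically exposed at 28C until 120 hpf in 0.64% DMSO. Swim bladder malformation scored as present/absent by brightfield microscopy; not scored in dead larvae.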

The nature of assay [10]: Tanguay_ZF_120hpf_TRUN_legacy: (Legacy) Oregon State University Tanguay Lab 120 Hour Post-fertilization zebrafish Assay for Truncated Body (AID 2283655). In outline: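 Whole-embryo zebrafish screen: dechorionated 5D embryos, static exposure 6–120 hpf, 28C, sealed foil-covered plates, 0.64% DMSO. Binary truncation call; gain of signal versus DMSO baseline.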
Read-out in assay [11]: Broad substrate specificity ATP-binding cassette transporter ABCG2 (Homo sapiens) (UniProt Q9UNQ0)
The experiment in a line: CLD_ABCG2_6hr: CellzDirect (CLD) Gene Expression Assay for ABC Transporter (ABCG2) at 6 hours (AID 2283660). In outline: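 Primary human hepatocytes dosed daily with chemicals at multiple concentrations (0.2% DMSO vehicle), harvested 6 h after dosing. ABCG2 mRNA induction read by quantitative nuclease protection assay (qNPA) chemiluminescence; gain of signal fitted against DMSO baseline.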

The nature of assay [12]: Tanguay_ZF_120hpf_EYE_legacy: (Legacy) Oregon State University Tanguay Lab 120 Hour Post-fertilization zebrafish Assay for Eye Malformation (AID 2283636). In outline:
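Dechorionated Tropical 5D zebrafish embryos, one per well from 6 hpf, static exposure to 120 hpf at 28C, 0.64% DMSO. Eye malformation scored present/absent by brightfield; dead embryos not scored.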

Read-out in assay [13]: kallikrein-3 (KLK3), KLK3 (gene 354)
The experiment in a line: LTEA_HepaRG_KLK3: Life Technologies and Expression Analysis (LTEA) Assay for kallikrein-3 (KLK3) using HepaRG (AID 2283652; active = hit-call score of the fitted dose curve at least 0.9, where 1 is the maximum; inactive = score below 0.9). To be noted: mRNA level, 48 h; actives raise or lower the signal. In outline: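 Differentiated human HepaRG cells in serum-free induction medium exposed 48 h in duplicate, eight-point half-log series from 100 uM in 0.5% DMSO. KLK3 mRNA by qRT-PCR, normalised to ACTB, GAPDH, POLR2A; bidirectional fit versus DMSO.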

Read-out in assay [14]: solute carrier (SLC22A6), SLC22A6 (gene 9356)
The experiment in a line: LTEA_HepaRG_SLC22A6: Life Technologies and Expression Analysis (LTEA) Assay for solute carrier (SLC22A6) using HepaRG (AID 2283653; active = hit-call score of the fitted dose curve at least 0.9, where 1 is the maximum; inactive = score below 0.9). The settings on record: mRNA level, 48 h; actives raise or lower the signal. In outline:
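HepaRG, human liver line; 48 h chemical exposure; 8-pt half-log series from 100 uM in 0.5% DMSO, duplicate wells. Readout: TaqMan qRT-PCR of SLC22A6 mRNA, housekeeping-normalised; bidirectional curve fit vs DMSO baseline.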

Read-out in assay [15]: solute carrier (SLC10A1), SLC10A1 (gene 6554)
The assay can be described thus: LTEA_HepaRG_SLC10A1: Life Technologies and Expression Analysis (LTEA) Assay for solute carrier (SLC10A1) using HepaRG (AID 2283657; active = hit-call score of the fitted dose curve at least 0.9, where 1 is the maximum; inactive = score below 0.9). The settings on record: mRNA level, 48 h; actives raise or lower the signal. In outline:
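HepaRG cells (single lot) exposed 48 h in serum-free induction medium, 8-point half-log series from 100 uM top in 0.5% DMSO, duplicate. SLC10A1 mRNA by qRT-PCR normalised to ACTB, GAPDH, POLR2A; bidirectional fit versus DMSO.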

Read-out in assay [16]: matrix metalloproteinase-1 (MMP1), MMP1 (gene 4312)
The assay can be described thus: LTEA_HepaRG_MMP1: Life Technologies and Expression Analysis (LTEA) Assay for matrix metalloproteinase-1 (MMP1) using HepaRG (AID 2283658; active = hit-call score of the fitted dose curve at least 0.9, where 1 is the maximum; inactive = score below 0.9). To be noted: mRNA level, 48 h; actives raise or lower the signal. The method in brief: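 MMP1 transcript read by TaqMan qRT-PCR (Fluidigm array) after 48 h chemical exposure of HepaRG cells in serum-free induction medium. Eight-point half-log series, top 100 uM, 0.5% DMSO vehicle. Bidirectional curve fit against DMSO baseline.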

For assay [17], the system named is Thyroperoxidase (TPO), gene 54314. The experiment in a line: CCTE_Simmons_AUR_rTPO: CCTE's Amplex UltraRed Assay for Thyroperoxidase (TPO) Inhibition, Simmons Lab (AID 2283662).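 For AC50: potency for loss of signal meaning inhibition of peroxidase activity.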 The method in brief:
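Cell-free peroxidase activity assay using rat thyroid gland microsomes with excess H2O2 (300 uM) and 25 uM Amplex UltraRed. Compounds tested from 5 nM to 87.5 uM; fluorescence measured after 30 min at 37C, analysed relative to DMSO baseline.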

The nature of assay [18]: Tanguay_ZF_120hpf_JAW_legacy: (Legacy) Oregon State University Tanguay Lab 120 Hour Post-fertilization zebrafish Assay for Jaw Malformation (AID 2283638). In outline:
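Binary jaw-malformation calls at 120 hpf by brightfield imaging; DMSO (0.64% v/v) = baseline. Embryos: 5D wild-type, pronase-dechorionated, one per well from 6 hpf, static exposure, 28C, sealed, dark.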

A short description of assay [19]: Tanguay_ZF_120hpf_NC_legacy: (Legacy) Oregon State University Tanguay Lab 120 Hour Post-fertilization zebrafish Assay for Notochord and Tail Malformation (AID 2283656). In outline: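 Dechorionated Tropical 5D wild-type zebrafish embryos, one per well from 6 hpf, statically exposed to 120 hpf at 28C in 0.64% DMSO final. Notochord distortion scored present/absent by brightfield; dead embryos excluded.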

Where “and” joins values, the source holds several entries; their conditions need not be identical. Equal values may be shown once. Results filed as inconclusive are left out. The source holds several records for some structures; these can differ, active in one and inactive in another. Calls of active or inactive are those of the source. Rule for the calls, unless noted: active = hit-call score of the fitted dose curve at least 0.9, where 1 is the maximum; inconclusive = response in the unintended direction; inactive = score below 0.9.

Chain of Broad substrate specificity ATP-binding cassette transporter ABCG2 (Homo sapiens) (Q9UNQ0 whole entry, looked up): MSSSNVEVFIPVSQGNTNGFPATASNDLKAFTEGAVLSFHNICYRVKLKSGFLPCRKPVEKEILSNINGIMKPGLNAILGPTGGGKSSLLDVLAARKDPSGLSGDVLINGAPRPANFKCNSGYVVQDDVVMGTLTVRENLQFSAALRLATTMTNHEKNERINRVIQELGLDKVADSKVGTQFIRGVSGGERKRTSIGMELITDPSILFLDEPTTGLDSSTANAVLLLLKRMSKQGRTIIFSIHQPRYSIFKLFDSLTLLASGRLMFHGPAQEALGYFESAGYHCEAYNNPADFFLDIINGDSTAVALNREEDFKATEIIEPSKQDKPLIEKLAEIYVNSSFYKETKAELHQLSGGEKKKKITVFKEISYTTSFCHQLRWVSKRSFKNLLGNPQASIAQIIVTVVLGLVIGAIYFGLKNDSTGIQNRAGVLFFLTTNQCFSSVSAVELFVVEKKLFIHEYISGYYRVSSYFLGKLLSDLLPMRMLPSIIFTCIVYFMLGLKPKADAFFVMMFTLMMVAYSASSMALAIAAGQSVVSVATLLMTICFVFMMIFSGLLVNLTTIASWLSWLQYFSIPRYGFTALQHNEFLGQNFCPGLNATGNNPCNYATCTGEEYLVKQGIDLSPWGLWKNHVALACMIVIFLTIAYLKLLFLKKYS

The term AC50 denotes the midpoint of the concentration-response curve, whichever way the signal moves. `CC(C)(c1ccc(O)cc1)c1ccc(O)cc1`: the AC50 is 46.9 µM (active) and 47.9 µM (active) and 37.4 µM (active) in assay [1]; 43.3 µM (active) and 34.9 µM (active) in [2]; 41.6 µM (active) and 39.4 µM (active) in assay [3]; 44.3 µM (active) and 36.4 µM (active) in [4]; 29.8 µM (active) and 37.2 µM (active) in [5]; 35.2 µM (active) in assay [6]. In addition, the AC50 in [7] was 42 µM (active) and 36.8 µM (active); in assay [8], 36.7 µM (active); in assay [9], 37.5 µM (active); in [10] it was 25.9 µM (active) and 43.8 µM (active). Besides, the call in assay [3], in assay [4], in assay [5], in [6], in assay [8] and in assay [9] was inactive. Moreover, the compound was classed as inactive in assay [10] and in [11].
In the case of `CCCCOCCOCCOCc1cc2c(cc1CCC)OCO2`, the outcome in [12], in assay [3], in assay [4], in assay [5], in assay [7] and in assay [8] was inactive. Also, the compound was classed as inactive in assay [13], in assay [14], in assay [9], in [16] and in [11]. In addition, the AC50 is 26.2 µM (active) in assay [2]; 10.7 µM (active) in assay [6]; 48 µM (active) in assay [10]; 67.7 µM (active) in [15]; 34.2 µM (active) in [17].
As to `N#CSCSc1nc2ccccc2s1`, the compound was classed as inactive in assay [1], in assay [18], in assay [2], in [3], in [4] and in assay [5]. Moreover, the compound was called inactive in [6], in assay [7], in assay [8], in assay [14], in assay [9] and in assay [10]. For the same compound, the compound was classed as inactive in assay [19], in assay [16] and in assay [11]. Further, the AC50 in [15] is 83.6 µM (active); in [17] it was 2.57 µM (active).
Regarding `CC1(C)C(C=C(Cl)Cl)C1C(=O)OCc1cccc(Oc2ccccc2)c1` (stereo not given), the result in assay [1], in assay [2], in assay [3], in assay [4], in [5] and in [6] was inactive. Further, the call in assay [9], in assay [10] and in assay [11] was inactive.
As to `N[C@@H](Cc1cc(I)c(Oc2ccc(O)c(I)c2)c(I)c1)C(=O)O`, the result in [2], in [4], in assay [5], in assay [6], in [8] and in assay [10] was inactive. In addition, the figures for the AC50 in assay [7] and in [17] were 0.51 nM (active) and 2.92 µM (active), respectively.
Take `COC(=O)CSc1cc(N=c2sc(=O)n3n2CCCC3)c(F)cc1Cl`: the outcome in [2], in assay [3], in assay [5], in assay [7], in assay [8] and in assay [9] was inactive. The call in assay [10], in assay [19] and in assay [11] was inactive.
For `c1ccc(Nc2ccccc2)cc1`, the AC50 was 36.1 µM (active) in assay [2] and 10.2 µM (active) in assay [3]. For the same compound, the outcome in [4], in [5], in assay [6], in [7], in [9] and in assay [11] was inactive.
For `c1ccc2[nH]c(-c3cscn3)nc2c1`, the outcome in assay [3], in assay [5], in [7], in assay [8], in assay [9] and in [10] was inactive.
As to `COC(=O)c1cccc(C)c1S(=O)(=O)NC(=O)Nc1nc(OCC(F)(F)F)nc(N(C)C)n1`, in assay [11], the compound was called inactive.
`CCCOC(=O)c1ccc(C(=O)OCCC)nc1`: the outcome in assay [2], in assay [5], in assay [7], in [11] and in [17] was inactive. In assay [9], the AC50 is 1.97 µM (active).
Turning to `C#C[C@]1(O)CC[C@H]2[C@@H]3CCC4=CC(=O)CC[C@@H]4[C@H]3CC[C@@]21CC`, the call in assay [3], in assay [4], in [6], in [7] and in assay [9] was inactive.
Consider `COc1c(Cl)ccc(Cl)c1C(=O)O`, for which the call in [2], in assay [3], in assay [4], in assay [5], in [6] and in assay [7] was inactive. In addition, the result in [8] and in [10] was inactive.
Consider `CCN(Cc1c(F)cccc1Cl)c1c([N+](=O)[O-])cc(C(F)(F)F)cc1[N+](=O)[O-]`, for which the compound was called inactive in [2], in [4], in assay [5], in assay [6], in [7] and in assay [8]. For the same compound, the compound was classed as inactive in assay [9] and in [10].
For the compound `C#CCOC(=O)[C@@H](C)Oc1ccc(Oc2ncc(Cl)cc2F)cc1`, the compound was classed as inactive in [2], in assay [4], in [7], in [9] and in [11].
Consider `CCCCOC(=O)C(C)Oc1ccc(Oc2ccc(C(F)(F)F)cn2)cc1` (stereo not given), for which the compound was called inactive in [2], in [4], in assay [5], in assay [7], in assay [8] and in assay [9].

These data come from PubChem BioAssay (EPA / NIEHS).
